Experimental data reported in PMC8384837, “Expanding the binding specificity for RNA recognition by a PUF domain”.

What was measured:
Test in all cases: yeast three-hybrid, YBZ-1, SC-Leu-His + 0.5 mM 3-AT, 4 days
Settings in all cases: tags: N-Gal4 AD-HA kept; label: inside an RPR1-promoter hybrid RNA with tandem MS2 sites; ssRNA
PUM1 PUF domain R7-LWG = PUM1 PUF domain R7-LWG (Homo sapiens, UniProt Q14671 828-1176, S1079L;N1080W;E1083G)
Procedure, shortened: (§1)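 Each repeat of the Pumilio-1 PUF domain was randomized at its three base-contacting residues, and these libraries were co-expressed from a centromeric plasmid with matching RNA elements in strain YBZ-1. After four days on SC-Leu (input) or SC-Leu-His + 0.5 mM 3-AT (selection), the repeat regions were PCR-amplified and Illumina-sequenced. The interaction score compares variant frequency between input and selection as a log change, computed in log2 with a pseudocount of 1 for absent variants.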

PUM1 PUF domain R7-KWR = PUM1 PUF domain R7-KWR (Homo sapiens, UniProt Q14671 828-1176, S1079K;N1080W;E1083R)
Procedure, shortened: as §1

PUM1 PUF domain R8-PKR = PUM1 PUF domain R8-PKR (Homo sapiens, UniProt Q14671 828-1176, N1122P;Y1123K;Q1126R)
Procedure, shortened: as §1

PUM1 PUF domain R8-GWR = PUM1 PUF domain R8-GWR (Homo sapiens, UniProt Q14671 828-1176, N1122G;Y1123W;Q1126R)
Procedure, shortened: as §1

PUM1 PUF domain R5-RDR = PUM1 PUF domain R5-RDR (Homo sapiens, UniProt Q14671 828-1176, C1007R;R1008D;Q1011R)
Procedure, shortened: as §1

PUM1 PUF domain R5-KRW = PUM1 PUF domain R5-KRW (Homo sapiens, UniProt Q14671 828-1176, C1007K;Q1011W)
Procedure, shortened: as §1

PUM1 PUF domain R5-KCV = PUM1 PUF domain R5-KCV (Homo sapiens, UniProt Q14671 828-1176, C1007K;R1008C;Q1011V)
Procedure, shortened: as §1

PUM1 PUF domain R2-RRG = PUM1 PUF domain R2-RRG (Homo sapiens, UniProt Q14671 828-1176, N899R;Y900R;Q903G)
Procedure, shortened: as §1

PUM1 PUF domain R3-LWG = PUM1 PUF domain R3-LWG (Homo sapiens, UniProt Q14671 828-1176, C935L;R936W;Q939G)
Procedure, shortened: as §1

PUM1 PUF domain R3-GYW = PUM1 PUF domain R3-GYW (Homo sapiens, UniProt Q14671 828-1176, C935G;R936Y;Q939W)
Procedure, shortened: as §1

PUM1 PUF domain R4-TPC = PUM1 PUF domain R4-TPC (Homo sapiens, UniProt Q14671 828-1176, N971T;H972P;Q975C)
Procedure, shortened: as §1

PUM1 PUF domain R5-QAK = PUM1 PUF domain R5-QAK (Homo sapiens, UniProt Q14671 828-1176, C1007Q;R1008A;Q1011K)
Procedure, shortened: as §1

PUM1 PUF domain R5-LNR = PUM1 PUF domain R5-LNR (Homo sapiens, UniProt Q14671 828-1176, C1007L;R1008N;Q1011R)
Procedure, shortened: as §1

PUM1 PUF domain R5-RFM = PUM1 PUF domain R5-RFM (Homo sapiens, UniProt Q14671 828-1176, C1007R;R1008F;Q1011M)
Procedure, shortened: as §1

PUM1 PUF domain R5-QCH = PUM1 PUF domain R5-QCH (Homo sapiens, UniProt Q14671 828-1176, C1007Q;R1008C;Q1011H)
Procedure, shortened: as §1

PUM1 PUF domain R5-IHE = PUM1 PUF domain R5-IHE (Homo sapiens, UniProt Q14671 828-1176, C1007I;R1008H;Q1011E)
Procedure, shortened: as §1

PUM1 PUF domain R7-QNE = PUM1 PUF domain R7-QNE (Homo sapiens, UniProt Q14671 828-1176, S1079Q)
Procedure, shortened: as §1

PUM1 PUF domain R3-TRG = PUM1 PUF domain R3-TRG (Homo sapiens, UniProt Q14671 828-1176, C935T;Q939G)
Procedure, shortened: as §1

PUM1 PUF domain R6-VYQ = target: T1, PUM1 PUF domain R6-VYQ (Homo sapiens, UniProt Q14671 828-1176, N1043V)
T1 sequence: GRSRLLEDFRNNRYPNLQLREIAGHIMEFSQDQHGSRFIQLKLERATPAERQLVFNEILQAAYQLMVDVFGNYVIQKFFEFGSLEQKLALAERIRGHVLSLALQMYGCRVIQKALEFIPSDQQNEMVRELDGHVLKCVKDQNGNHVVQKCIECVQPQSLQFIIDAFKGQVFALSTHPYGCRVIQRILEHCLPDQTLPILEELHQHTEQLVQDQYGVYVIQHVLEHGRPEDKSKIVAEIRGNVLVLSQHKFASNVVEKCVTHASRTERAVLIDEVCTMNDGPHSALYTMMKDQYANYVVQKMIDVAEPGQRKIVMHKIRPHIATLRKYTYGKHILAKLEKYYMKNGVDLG
Procedure, shortened: as §1

PUM1 PUF domain R1-ERV = PUM1 PUF domain R1-ERV (Homo sapiens, UniProt Q14671 828-1176, S863E;Q867V)
Procedure, shortened: as §1

For “GGCUAGAACUAGUGGAUCCCCCGGCGCCCGGCGGCUCGAGCCCGGGUAAGUCUAAAUAGUCUGCAUGCCGCCGGGCGCCAUGCCUGCAGGUCGACUCUAGAAAACAUG”, the binding signal (PUM1 PUF domain R7-LWG) was 2.65 log2 enrichment (interaction score) and the binding signal (PUM1 PUF domain R7-KWR) was 5.09 log2 enrichment (interaction score).

For “GGCUAGAACUAGUGGAUCCCCCGGCGCCCGGCGGCUCGAGCCCGGGUAAGCGUAAAUAGUCUGCAUGCCGCCGGGCGCCAUGCCUGCAGGUCGACUCUAGAAAACAUG”, the binding signal (PUM1 PUF domain R8-PKR) was 3.72 log2 enrichment (interaction score) and the binding signal (PUM1 PUF domain R8-GWR) was 5.66 log2 enrichment (interaction score).

In the case of “GGCUAGAACUAGUGGAUCCCCCGGCGCCCGGCGGCUCGAGCCCGGGUAAGUGUCAAUAGUCUGCAUGCCGCCGGGCGCCAUGCCUGCAGGUCGACUCUAGAAAACAUG”, the binding signal (PUM1 PUF domain R5-RDR) is reported as 3.41 log2 enrichment (interaction score), the binding signal (PUM1 PUF domain R5-KRW) is reported as 2.58 log2 enrichment (interaction score) and the binding signal (PUM1 PUF domain R5-KCV) is reported as 2.63 log2 enrichment (interaction score).

In the case of “GGCUAGAACUAGUGGAUCCCCCGGCGCCCGGCGGCUCGAGCCCGGGUAAGUGUAAAGAGUCUGCAUGCCGCCGGGCGCCAUGCCUGCAGGUCGACUCUAGAAAACAUG”, the binding signal (PUM1 PUF domain R2-RRG) is reported as 2.19 log2 enrichment (interaction score).

“GGCUAGAACUAGUGGAUCCCCCGGCGCCCGGCGGCUCGAGCCCGGGUAAGUGUAAUUAGUCUGCAUGCCGCCGGGCGCCAUGCCUGCAGGUCGACUCUAGAAAACAUG” was tested, and the binding signal (PUM1 PUF domain R3-LWG) was 3.8 log2 enrichment (interaction score) and the binding signal (PUM1 PUF domain R3-GYW) was 2.62 log2 enrichment (interaction score).

In the case of “GGCUAGAACUAGUGGAUCCCCCGGCGCCCGGCGGCUCGAGCCCGGGUAAGUGUAUAUAGUCUGCAUGCCGCCGGGCGCCAUGCCUGCAGGUCGACUCUAGAAAACAUG”, the binding signal (PUM1 PUF domain R4-TPC) is reported as 5.59 log2 enrichment (interaction score).

In the case of “GGCUAGAACUAGUGGAUCCCCCGGCGCCCGGCGGCUCGAGCCCGGGUAAGUGUUAAUAGUCUGCAUGCCGCCGGGCGCCAUGCCUGCAGGUCGACUCUAGAAAACAUG”, the binding signal (PUM1 PUF domain R5-QAK) is reported as 3.34 log2 enrichment (interaction score), the binding signal (PUM1 PUF domain R5-LNR) is reported as 4.82 log2 enrichment (interaction score) and the binding signal (PUM1 PUF domain R5-RFM) is reported as 4.36 log2 enrichment (interaction score). The binding signal (PUM1 PUF domain R5-KCV) was 1.51 log2 enrichment (interaction score).

“GGCUAGAACUAGUGGAUCCCCCGGCGCCCGGCGGCUCGAGCCCGGGUAAGUGUGAAUAGUCUGCAUGCCGCCGGGCGCCAUGCCUGCAGGUCGACUCUAGAAAACAUG” was tested, and the binding signal (PUM1 PUF domain R5-RDR) was 2.62 log2 enrichment (interaction score) and the binding signal (PUM1 PUF domain R5-QCH) was 3.31 log2 enrichment (interaction score).

For “GGCUAGAACUAGUGGAUCCCCCGGCGCCCGGCGGCUCGAGCCCGGGUAAGUGUAAAUAGUCUGCAUGCCGCCGGGCGCCAUGCCUGCAGGUCGACUCUAGAAAACAUG”, the binding signal (PUM1 PUF domain R8-PKR) was 2.74 log2 enrichment (interaction score), the binding signal (PUM1 PUF domain R8-GWR) was 5.13 log2 enrichment (interaction score) and the binding signal (PUM1 PUF domain R5-LNR) was 1.95 log2 enrichment (interaction score). For the same sequence, the binding signal (PUM1 PUF domain R5-IHE) was 3.04 log2 enrichment (interaction score), the binding signal (PUM1 PUF domain R3-LWG) was 2.39 log2 enrichment (interaction score) and the binding signal (PUM1 PUF domain R3-GYW) was 5.68 log2 enrichment (interaction score). The binding signal (PUM1 PUF domain R7-QNE) was 4.09 log2 enrichment (interaction score), the binding signal (PUM1 PUF domain R3-TRG) was 3.15 log2 enrichment (interaction score) and the binding signal (PUM1 PUF domain R6-VYQ) was 4.06 log2 enrichment (interaction score). For the same sequence, the binding signal (PUM1 PUF domain R4-TPC) was 4.17 log2 enrichment (interaction score) and the binding signal (PUM1 PUF domain R5-RFM) was 1.2 log2 enrichment (interaction score).

For “GGCUAGAACUAGUGGAUCCCCCGGCGCCCGGCGGCUCGAGCCCGGGUAAGUAUAAAUAGUCUGCAUGCCGCCGGGCGCCAUGCCUGCAGGUCGACUCUAGAAAACAUG”, the binding signal (PUM1 PUF domain R7-KWR) was 2.7 log2 enrichment (interaction score).

In the case of “GGCUAGAACUAGUGGAUCCCCCGGCGCCCGGCGGCUCGAGCCCGGGUAAGUGUAAAUCGUCUGCAUGCCGCCGGGCGCCAUGCCUGCAGGUCGACUCUAGAAAACAUG”, the binding signal (PUM1 PUF domain R1-ERV) is reported as 5.04 log2 enrichment (interaction score).

“GGCUAGAACUAGUGGAUCCCCCGGCGCCCGGCGGCUCGAGCCCGGGUAAGUUUAAAUAGUCUGCAUGCCGCCGGGCGCCAUGCCUGCAGGUCGACUCUAGAAAACAUG” was tested, and the binding signal (PUM1 PUF domain R7-LWG) was 5.68 log2 enrichment (interaction score).

For “GGCUAGAACUAGUGGAUCCCCCGGCGCCCGGCGGCUCGAGCCCGGGUAAGUGUAAGUAGUCUGCAUGCCGCCGGGCGCCAUGCCUGCAGGUCGACUCUAGAAAACAUG”, the binding signal (PUM1 PUF domain R3-LWG) was 6.06 log2 enrichment (interaction score).

“GGCUAGAACUAGUGGAUCCCCCGGCGCCCGGCGGCUCGAGCCCGGGUAAGUGUACAUAGUCUGCAUGCCGCCGGGCGCCAUGCCUGCAGGUCGACUCUAGAAAACAUG” was tested, and the binding signal (PUM1 PUF domain R4-TPC) was 5.9 log2 enrichment (interaction score).
